# Tests used:
# Assay in all cases: PBM binding z-score (relative to random genomic background probes); higher = stronger binding; sequences stand for … in GC…GCGATTGACAGCGTAGAATGAAGG
# [1] = tested on: FXR:RXRa (NR concentration 270 nM, RXRa partner concentration 90 nM)
# Summary of the method: (§1)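 Antibodies against each partner of ligand-free nuclear receptor dimers (one per run) detected binding on custom Agilent 4×180K protein-binding microarrays after 1 h incubation. The double-stranded probes had 34-nt variable regions carrying direct-repeat seeds, single-nucleotide variants, half-site ablations and random human genomic background sequences. Binding z-scores, from regression-normalized fluorescence, use the random background probes as reference.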
# [2] = tested on: LXRa:RXRa (NR concentration 270 nM, RXRa partner concentration 90 nM)
# Summary of the method: as §1
# [3] = tested on: LXRa homodimer (NR concentration 270 nM)
# Summary of the method: as §1
# [4] = tested on: LXRb:RXRa (NR concentration 270 nM, RXRa partner concentration 90 nM)
# Summary of the method: as §1
# [5] = tested on: LXRb homodimer (NR concentration 270 nM)
# Summary of the method: as §1
# [6] = tested on: PPARa:RXRa (NR concentration 270 nM, RXRa partner concentration 90 nM)
# Summary of the method: as §1
# [7] = tested on: PPARg:RXRa (NR concentration 180 nM, RXRa partner concentration 90 nM)
# Summary of the method: as §1
# [8] = tested on: PPARg:RXRa 270nM:90nM, anti-RXR (NR concentration 270 nM, RXRa partner concentration 90 nM)
# Summary of the method: as §1
# [9] = tested on: PPARg:RXRa 30nM:10nM, anti-RXR (NR concentration 30 nM, RXRa partner concentration 10 nM)
# Summary of the method: as §1
# [10] = tested on: PPARg:RXRa 90nM:30nM, anti-RXR (NR concentration 90 nM, RXRa partner concentration 30 nM)
# Summary of the method: as §1
# [11] = tested on: PPARg:RXRa DBDmut IVT, anti-RXR (DBD mutation: RXRa K156A/R161A, NR concentration 270 nM, RXRa partner concentration 90 nM)
# Summary of the method: as §1
# [12] = tested on: PPARg:RXRa IVT, anti-PPARg (NR concentration 270 nM, RXRa partner concentration 90 nM)
# Summary of the method: as §1
# [13] = tested on: PPARg DBDmut:RXRa IVT, anti-PPARg (DBD mutation: PPARg1 K132A/R137A, NR concentration 270 nM, RXRa partner concentration 90 nM)
# Summary of the method: as §1
# [14] = tested on: PPARg DBDmut IVT, anti-PPARg (DBD mutation: PPARg1 K132A/R137A, NR concentration 270 nM)
# Summary of the method: as §1
# [15] = tested on: PPARg homodimer (NR concentration 180 nM)
# Summary of the method: as §1
# [16] = tested on: PXR:RXRa (NR concentration 270 nM, RXRa partner concentration 90 nM)
# Summary of the method: as §1
# [17] = tested on: PXR homodimer (NR concentration 270 nM)
# Summary of the method: as §1
# [18] = tested on: RARa:RXR (NR concentration 270 nM, RXRa partner concentration 90 nM)
# Summary of the method: as §1
# [19] = tested on: RARa homodimer (NR concentration 270 nM)
# Summary of the method: as §1
# [20] = tested on: RARb:RXRa (NR concentration 270 nM, RXRa partner concentration 90 nM)
# Summary of the method: as §1
Sequence,PBM binding z-score [1],PBM binding z-score [2],PBM binding z-score [3],PBM binding z-score [4],PBM binding z-score [5],PBM binding z-score [6],PBM binding z-score [7],PBM binding z-score [8],PBM binding z-score [9],PBM binding z-score [10],PBM binding z-score [11],PBM binding z-score [12],PBM binding z-score [13],PBM binding z-score [14],PBM binding z-score [15],PBM binding z-score [16],PBM binding z-score [17],PBM binding z-score [18],PBM binding z-score [19],PBM binding z-score [20]
CCGTGTAGGTTATGGGGCATTCAGGCAACGGTGA,0.503,0.731,0.151,0.984,0.31,2.13,2.03,3.57,1.74,3.16,2.12,2.67,-1.11,-0.904,1.42,0.0818,-0.178,0.761,0.31,1.33
CGTCCAAGGTCCAGGTCAGTGAAAGAGACTCGAA,0.579,0.595,0.0341,0.462,-0.914,1.17,0.0886,0.162,-0.651,-0.258,0.342,0.512,-0.921,-0.937,0.811,0.618,-0.111,0.904,0.0146,2.52
AGAACGAGGGCAATCAGTTGATAGCACGGGTGGC,0.397,0.342,-0.0973,0.0776,0.0962,1.68,1.44,1.15,0.168,0.658,3.4,3.01,0.487,-0.148,-0.207,1.03,1.55,0.384,-0.0136,2.09
ACTCAAAGTTCATCTAGGTAACGTAAGATATGCT,6.73,6.05,5.36,4.18,2.43,4.79,3.49,3.98,1.56,2.74,1.43,2.81,2.23,2.06,3.4,5.34,7.92,4.08,2.11,5.33
CGTCCAAGGTCAAGGTCAGTGACAGAGACTCGAA,7.96,5.86,1.34,4.71,0.819,5.76,6.3,6.48,2.85,4.82,4.03,4.87,1.18,-0.455,4.7,5.25,1.84,5.72,2.23,5.75
CGTCCAAGGTCAGAGAGGTCAGTGATTGCCGAGT,5.58,5.02,2.88,4.28,0.656,4.54,3,3.95,0.692,2.55,3.12,3.08,-0.867,-0.653,4.12,5.79,10.6,4.66,1.54,5.09
TCTTGGAGGACACGAAAGGTCAGAGCTCGACATC,3.33,4.06,2.83,3.37,0.286,3.75,1.68,3.16,2.54,2.89,2.26,2.63,0.421,0.521,2.91,4.16,0.329,4.3,0.376,4.39
TCATATAGGTAAATGCGAGGTGAAAGTCCGATCT,1.14,1.58,0.216,0.944,-0.00137,2.07,1.06,2.53,4.02,3.07,4.13,3.06,1.27,1.1,1.14,1.1,0.0797,1.67,1.15,0.77
AGTCAAAGTACAGGACGAGGTAACGTAAAGCACG,0.0471,-0.247,0.0589,-0.158,-0.441,-0.0272,0.99,0.138,0.254,0.0519,-0.428,0.795,0.576,0.384,0.381,-0.161,0.4,0.278,-0.0608,0.641
AGAATGAGGTTACCAAAGAGCAGGGAAACGCTTG,1.71,5.78,-0.463,2.41,-0.39,3.05,2.22,2.47,0.623,1.44,3.47,2.96,0.794,-0.0129,0.046,1.05,-0.21,1.71,-0.396,2
CCGACTGGGGCAAAAGGTTACCATAAGCCAGCCC,0.815,3.36,-0.19,1.86,-1.26,3.28,4.13,5.64,3.64,5.79,3.77,4.07,-0.978,-1.25,1.06,1.68,-0.41,2.83,0.0331,2.8
TCATATAGGTAAAGGTGAAAGACGAACGATATGA,1.12,1.17,-0.192,1.28,0.0599,3.09,4.19,4.4,4.5,4.66,3.92,4.19,2,1.64,1.19,0.767,-0.0893,1.22,0.159,1.85
CAAACTAGGTCACGAAAGGCCAAAGTCGAATGAC,5.15,6.02,1.03,4.03,0.629,5.58,9.27,7.42,5.71,7.41,8.35,9.09,5.28,3.96,2.99,4.77,0.402,3.68,0.983,4.56
CCTAGCAGGCCAATCCGGGTCACTCAAGGCTTGA,2.13,1.84,-0.396,1.47,-0.923,2.78,0.787,1.02,-0.565,0.469,2.27,2.8,-1.26,-0.765,0.726,2.79,-0.246,2.23,-0.442,1.63
TCATATAGGTAAAAGGTGAAAGTTGGTGTGGTAA,2.15,2.33,0.407,2.44,0.326,5.33,9.26,8.44,8.7,8.75,5.28,5.23,1.91,1.67,2.39,2.16,0.944,3.3,2.02,2.09
AGAATGAGGATAAGATCAGGGAAACAGAATACAT,0.459,-0.133,-0.218,-0.0492,-0.342,-0.0848,1.2,-0.174,0.433,0.00747,-0.0375,-0.0536,-0.123,0.538,0.327,-0.171,0.272,0.067,0.354,0.0475
CCCGACAGGTGAGAAGGTAACTCAGCCTCGATTA,-0.0059,0.3,0.072,0.291,-0.434,0.726,0.396,0.584,-0.2,0.0512,0.828,0.811,-0.905,-0.776,0.497,-0.281,-0.233,-0.0407,0.0144,0.749
CTCGAACGGTCGTGCTCAGGTGAGTATACCAAAC,-0.183,-0.208,-0.21,-0.274,-0.517,-0.309,-0.285,-0.662,-0.759,-1.01,0.143,-0.0947,-0.8,-0.726,0.0744,-0.455,-0.32,-0.252,-0.56,0.781
TCATATAGGTAACGGTGAAAGTCGAACGATATGA,0.511,0.386,-0.274,0.302,-0.326,1.52,1.63,2.54,3.34,2.78,4.89,4.04,1.45,1.23,-0.0318,0.0146,-0.0521,0.23,0.533,0.479
AGTTAAAGTTCAGGACGAGGTAACGTAAAGCACG,3.69,3.97,1.7,1.91,0.474,2.83,2.49,3.2,1.18,2.14,-0.314,1.18,0.861,1.1,2.09,2.95,1.51,2.66,0.705,4.06
TCTTGTAGATCAGCAGGGTAAGAAAGCTGGCCAA,-0.168,-0.124,-0.627,-0.0454,-0.559,0.26,-0.512,1.17,2.55,1.82,1.81,0.207,-0.22,-0.694,-0.287,0.0405,-0.245,0.188,-0.0241,-0.199
CCTACTGGACCATCAGGTCATTGATATCAACGTT,1.87,1.86,2.81,2.53,1.02,2.43,1.14,1.97,0.798,1.68,2.13,2.58,0.468,0.568,2.23,2.09,1.45,2.25,1.47,1.97
AGTCAAAGTTCTCTAGGTAACGTAAGATTCAGCT,0.109,-0.065,0.22,0.0719,-0.356,0.668,0.831,1.19,0.092,0.81,1.68,2.51,0.928,0.591,0.225,0.000883,0.167,0.366,0.183,0.732
ATCGAAAGGTCTAGGTGAGTATAGAGAAAGGGAA,0.504,0.836,0.254,0.163,0.443,0.539,0.509,0.366,0.34,0.331,0.689,1.37,0.807,0.731,0.408,0.216,0.272,0.406,0.837,1.71
CCGAGTAGGTTAAGGGGCATTCAGGCAACGGTGA,0.765,0.894,-0.155,1.02,-0.297,3.51,6.06,6.42,4.16,6.65,3.63,4.08,-0.405,-0.995,0.976,0.49,0.0402,1.39,0.293,1.51
GCTGCTTGGTCAGGTTGGTCAGCTAACGGGTACG,-0.11,-0.383,-0.554,-0.457,-0.187,-0.407,-0.682,-0.648,-0.905,-1.09,-0.165,0.0885,-0.778,-0.893,-0.123,-0.298,-0.597,-0.108,-0.538,0.63
GCTCGGAGGACAAGGTAAGAGCTTTGTCCGTAGA,-0.326,-0.633,-0.985,-0.8,-1.57,-0.331,-0.742,-0.267,-0.952,-0.841,-0.716,-0.298,-1.26,-1.29,-1.16,-0.574,-1.14,-0.493,-1.14,0.88
CCGACTGGGGCATAAGGTTACAATAAGCCAGCCC,0.415,1.46,-0.348,0.936,-0.85,1.9,2.58,3.36,0.985,2.68,3.12,3.35,-1.72,-1.42,0.586,0.38,-0.291,1.17,-0.0919,1.58
CCTAGTTGGTCAAGGTCAGACACGCTATAGGTAC,2.19,2.38,1.11,2.12,0.541,2.78,1.85,2.26,0.813,1.73,1.83,2.54,0.343,0.91,2.01,2.52,1.51,2.45,2.36,3.6

# Source: the supplement of paper PMC6555819
